# PubChem BioAssay (NCI)
# About 83,000 compounds went through this panel and 20% of them were active in at least one assay; those are over-represented in the sample as a whole.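 In brief: 96-well plates, 48 h treatment, single concentration, percent growth endpoint.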 The source made the active and inactive calls. Rule for the calls: active = growth percent below 10; inactive = the rest.
# Tested on: HL-60(TB) leukemia
# Test: NCI-60 one-dose screen, 48 h (100 = growth as untreated, 0 = no growth, -100 = all killed)
# Conditions: 10 µM unless noted
row,SMILES,growth
1,C[C@@H]1O[C@@H](O[C@H]2[C@@H](OC(=O)[C@]34CCC(C)(C)C[C@H]3C3=CC[C@@H]5[C@@]6(C)C[C@H](O)[C@H](O[C@@H]7O[C@H](CO)[C@@H](O)[C@H](O)[C@H]7O)[C@@](C)(CO)[C@@H]6CC[C@@]5(C)[C@]3(C)C[C@H]4O)OC[C@@H](O)[C@@H]2O)[C@H](O)[C@H](O[C@@H]2OC[C@@H](O)[C@H](O[C@@H]3OC[C@](O)(CO)[C@H]3O[C@@H]3OC[C@@H](O)[C@H](O)[C@H]3O)[C@H]2O)[C@H]1O[C@@H]1OC[C@](O)(CO)[C@H]1O,21.4% (inactive)
2,CCOC(=O)C1=C(CCl)N(C)C(=O)NC1c1ccc2c(c1)OCO2 (stereo not given),33.1% (inactive)
3,COC(=O)/C=C/C(=O)c1cc(C)cc(C)c1O,86.6% (inactive)
4,O=C(OCc1ccc2c(Cl)cc(Cl)c(O)c2n1)N1CCNCC1,64.5% (inactive)
5,Cc1nc2ccccc2c(/C=C/c2ccc(Cl)cc2)c1C(=O)/C=C/c1ccc(C(F)(F)F)cc1,-37% (active)
